In PubChem BioAssay AID1159580 (chemical genetic matrix, 2015):
“And” between values parts separate entries of the source, which are not always exact repeats. Equal entries are not always repeated. Screen size: about 5,500 compounds; about 2,000 (36%) were called active. Another 18% or so got no clear call; they are omitted. Cut-off read from the data, not from the text of the source: active = normalized growth mostly below about 0.91 (no sharp cut-off); inconclusive = no clear call, values can overlap the other calls; inactive = mostly above about 0.92. The list shows a part of the results.

Test: chemical genetic growth profiling, strain panel (AID 1159580);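 note: tested at 20 µM; growth read once vehicle control cultures reached saturation at 30 °C; 1 = growth at the plate median or of vehicle wells; lower values mean less growth of the strain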
Conditions: S. cerevisiae deletion strains, growth OD

Measured: normalized growth

C[C@@H]1CC(Cl)CC[C@H]1C(=O)OC(C)(C)C (some centres not stated)
inactive: locus YAL013W, strain DEP1, active compounds read low 0.987 | locus YAL021C, strain ccr4, active compounds read low 1.02 | locus YAL026C, strain drs2, active compounds read low 0.973 | locus YAL030W, strain snc1, active compounds read low 0.982 | locus YBL061C, strain skt5, active compounds read low 0.983 | locus YBR009C, strain hhf1, active compounds read low 0.948 | locus YBR021W, strain FUR4, active compounds read low 0.976 | locus YBR023C, strain chs3, active compounds read low 0.98 | locus YBR171W, strain sec66, active compounds read low 0.979 | locus YBR229C, strain ROT2, active compounds read low 0.992 | locus YBR231C, strain swc5, active compounds read low 0.986 | locus YBR279W, strain paf1, active compounds read low 0.993 | locus YCL011C, strain gbp2, active compounds read low 0.979 | locus YCL016C, strain dcc1, active compounds read low 0.98 | locus YCL029C, strain bik1, active compounds read low 0.98 | locus YCL061C, strain MRC1, active compounds read low 0.983 | locus YCL069W, strain vba3, active compounds read low 0.985 | locus YCR088W, strain abp1, active compounds read low 0.987 | locus YDL005C, strain med2, active compounds read low 0.991 | locus YDL035C, strain GPR1, active compounds read low 0.995 | locus YDL040C, strain nat1, active compounds read low 0.982 | locus YDL074C, strain BRE1, active compounds read low 0.948 | locus YDL101C, strain DUN1, active compounds read low 0.985 | locus YDL134C, strain PPH21, active compounds read low 0.997 | locus YDL185W, strain tfp1, active compounds read low 0.952 | locus YDL192W, strain arf1, active compounds read low 0.983 | locus YDR001C, strain nth1, active compounds read low 0.976 | locus YDR069C, strain doa4, active compounds read low 0.97 | locus YDR101C, strain arx1, active compounds read low 0.969 | locus YDR137W, strain rgp1, active compounds read low 0.93 | locus YDR150W, strain NUM1, active compounds read low 0.984 | locus YDR159W, strain sac3, active compounds read low 0.915 | locus YDR162C, strain NBP2, active compounds read low 0.992 | locus YDR195W, strain ref2 0.961 | locus YDR297W, strain sur2, active compounds read low 0.981 | locus YDR318W, strain mcm21, active compounds read low 0.988 | locus YDR334W, strain swr1, active compounds read low 0.978 | locus YDR335W, strain msn5, active compounds read low 0.981 | locus YDR388W, active compounds read low 0.994 | locus YDR392W, strain spt3, active compounds read low 0.774 | locus YDR502C, strain sam2, active compounds read low 0.992 | locus YEL003W, strain gim4, active compounds read low 0.976 | locus YEL037C, strain rad23, active compounds read low 0.983 | locus YEL061C, strain CIN8 (second series), active compounds read low 0.984 | locus YEL061C, strain CIN8, active compounds read low 0.989 | locus YER015W, strain faa2, active compounds read low 0.986 | locus YER016W, strain bim1, active compounds read low 0.975 | locus YER110C, active compounds read low 0.986 | locus YER111C, strain swi4, active compounds read low 0.964 | locus YER155C, strain BEM2 (second series), active compounds read low 0.956 | locus YER155C, strain BEM2, active compounds read low 0.997 | locus YER167W, strain BCK2, active compounds read low 0.993 | locus YFR010W, strain ubp6, active compounds read low 0.98 | locus YGL078C, strain dbp3, active compounds read low 0.983 | locus YGL086W, strain mad1, active compounds read low 1 | locus YGL167C, strain pmr1, active compounds read low 0.973 | locus YGL173C, strain kem1, active compounds read low 0.968 | locus YGL227W, strain vid30, active compounds read low 0.988 | locus YGL240W, strain doc1, active compounds read low 0.978 | locus YGL248W, strain PDE1, active compounds read low 0.995 | locus YGL253W, strain hxk2, active compounds read low 0.969 | locus YGR078C, strain PAC10, active compounds read low 0.971 | locus YGR135W, strain pre9, active compounds read low 0.988 | locus YGR229C, strain SMI1, active compounds read low 0.909 | locus YGR252W, strain gcn5, active compounds read low 1.19 | locus YHR013C, strain ard1, active compounds read low 0.95 | locus YHR027C, strain rpn1, active compounds read low 0.981 | locus YHR030C, strain SLT2, active compounds read low 0.982 and 1.01 | locus YHR079C, strain IRE1 (second series), active compounds read low 0.985 | locus YHR079C, strain IRE1, active compounds read low 1.01 | locus YHR094C, strain hxt1, active compounds read low 0.972 | locus YHR129C, strain ARP1, active compounds read low 0.985 | locus YHR142W, strain chs7, active compounds read low 1.01 | locus YHR200W, strain rpn10, active compounds read low 0.997 | locus YIL066C, strain RNR3, active compounds read low 0.995 | locus YIL073C, strain SPO22, active compounds read low 0.96 | locus YIL125W, strain kgd1, active compounds read low 0.987 | locus YIR030C, strain dcg1, active compounds read low 0.993 | locus YJL092W, strain hpr5, active compounds read low 0.984 | locus YJL095W, strain BCK1 (second series), active compounds read low 0.984 | locus YJL095W, strain BCK1, active compounds read low 1 and 1.01 | locus YJL115W, strain asf1, active compounds read low 0.993 | locus YJL129C, strain trk1, active compounds read low 0.975 | locus YJL134W, strain LCB3, active compounds read low 0.99 | locus YJL154C, strain vps35, active compounds read low 0.98 | locus YJL164C, strain tpk1, active compounds read low 1 | locus YJL166W, strain qcr8, active compounds read low 0.986 | locus YJL168C, strain set2, active compounds read low 0.979 | locus YJL187C, strain SWE1 (second series), active compounds read low 0.975 | locus YJL187C, strain SWE1, active compounds read low 0.986 | locus YJR043C, strain POL32, active compounds read low 0.977 | locus YJR066W, strain TOR1, active compounds read low 0.939
